Bioassay records deposited in PubChem by National Center for Advancing Translational Sciences (NCATS).
Most compounds without a hit are left out; they make up all but 21% or so of the library.
Shiga inhibitor: Shiga toxin inhibition | Vero cells, Shiga toxin protein synthesis inhibition reporter | inhibition, % at 38.7 µM | hit rate 9.2% among 290,000 | AID 2315; in the data active = inhibition mostly above about 28%, no sharp cut-off; inactive = mostly below about 43%; also: 0% is about no effect
CHX counter: counter-screen hit for Shiga toxin inhibitors, cycloheximide. cell reporter, cycloheximide protein synthesis inhibition counterscreen. max response, %. hit rate 12% among 300,000; in the data active = max response mostly above about 13%, no sharp cut-off; inactive = mostly below about 14%; also: read at 38.3 µM for the half of the compounds with a filed dose; 0% is about no effect
Pf growth 96h: inhibits malaria parasite growth, 96 h. Potency, µM (series often up to 28.7 µM), inactives show top-dose activity change, negative = inhibition, usual class: inhibitors. P. falciparum luciferase reporter growth, 96 h. AID 504834. hit rate 6.9% among 320,000; also: potency is read from the fitted curve at half-maximal effect; % is scaled to controls: 0 for no effect and ±100 for the full control effect
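Infected RBCs, 2% Hct / 0.05% parasitemia final; luciferase-reporter P. falciparum; cpd 96 h, 37 C, 5% CO2; luciferase detection reagent; luminescence.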
Pf growth 48h: inhibits P. falciparum growth in the first generation, 48 h; Potency, µM (doses to about 28.7 µM), for inactives: at the top dose activity change, negative = inhibition, most hits filed as inhibitors; hit rate 5.9% among 310,000; P. falciparum luciferase growth in erythrocytes, 48 h; also: potency is read from the fitted curve at half-maximal effect; % is scaled to controls: 0 for no effect and ±100 for the full control effect
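A one-generation exposure of luciferase-tagged malaria parasites in RPMI 1640/Albumax erythrocyte culture, 37 C and 5% CO2. Inhibition is inferred from decreased luminescence after adding detection reagent.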
SARS PLP yeast: inhibitors of SARS-CoV papain-like protease in yeast. S. cerevisiae expressing SARS-CoV PLpro, growth rescue. Potency, µM (series often up to 32.9 µM), for inactives: top-dose activity, positive = growth rescue, hits mostly activators. hit rate 0.19% among 330,000. AID 485353; calls by dose curve; also: potency is read from the fitted curve at half-maximal effect; 0% is about no effect; nearly all actives have a fitted effect of over 55% in size
NS1 inh: blocks influenza NS1 protein function; Potency, µM (doses to about 46.1 µM), inactives show top-dose activity, positive = more growth; hit rate 0.4% among 270,000; AID 2326; calls by dose curve; also: potency is read from the fitted curve at half-maximal effect; actives are rising curves; nearly all actives have a fitted effect of over 50% in size
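S. cerevisiae expressing influenza A NS1, grown in glucose, washed, then diluted 1:100 into pH 6.0 -URA galactose medium with 23 nl compound. Growth recovery read as OD600; NS1-free strain serves as control.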
An asterisk follows results filed as active; ? = inconclusive; . = no result given; + = active, no number. Unless noted, calls follow the shape of the dose curve; as a rule, active = well fitted inhibition curve with a large enough effect; inconclusive = small, poorly fitted or top-dose-only effect, or another doubt; inactive = no such curve, though single readings can be large or run the other way.

SMILES	Shiga inhibitor	CHX counter	Pf growth 96h	Pf growth 48h	SARS PLP yeast	NS1 inh
COc1ccc(C(c2nnnn2C2CCCC2)N2CCC(C(N)=O)CC2)c(OC)c1 (stereo not drawn)	-15	2	?	?	2%	-11%
O=C(CSc1nccn1-c1ccccc1)NO	-12	15	0.93µM*	2.1µM*	0%	.
Cc1ccc(S(=O)(=O)N2CCC(C(=O)OCC(=O)NC3(C#N)CCCCC3)CC2)cc1C	.	.	14%	?	0%	.
Cc1ccc(C(=O)NC2CCCCCCC2)c(Cl)c1	.	16*	-33%	167%	1%	4%
COc1ccccc1CNC(=O)c1c(-c2ccccc2)nn(-c2ccccc2)c1C	-14	-1	9.3µM*	.	3%	-4%
Cc1ccc(NC(=O)c2ccc(Cn3cc([N+](=O)[O-])cn3)cc2)c(C)c1	-9	8	-25%	-26%	5%	-2%
CC(=O)c1ccc(-n2nncc2C(C)(C)C)cc1	-11	-1	-27%	35%	-5%	-14%
COc1ccc(CNC(=S)N/N=C(/C)c2ccccc2)cc1	84*	49*	-18%	42%	-1%	-7%
Cc1ccc(N(C)S(=O)(=O)c2cccc(C(=O)OCC(=O)c3c(N)n(C)c(=O)n(C)c3=O)c2)cc1	.	.	.	.	-16%	.
O=[N+]([O-])c1ccc(SCc2c(F)cccc2Cl)nc1	20	19*	38%	70%	-2%	1%
Cc1ccc(C(CC(=O)N2CCNCC2)c2ccccc2)c(O)c1C (stereo not drawn)	-10	-3	?	?	-2%	-1%
CCN(CC)Cc1ccccc1CNC(=O)c1cccc(S(=O)(=O)Nc2ccc3c(c2)OCO3)c1	.	.	?	9.3µM*	4%	.
C#CCOCCOCCOCCNc1nc(N2CCN(C(=O)CCCCCCCCCCNC(=O)[C@H]([C@@H](C)CC)n3cc(CCCCN=C(N)N)nn3)CC2)nc(N2CCN(C(=O)CCCCCCCCCCNC(=O)[C@H](CO)n3cc(CCCCCN)nn3)CC2)n1	.	.	5.2µM*	5.2µM*	-3%	.
O=C1C(Cl)=C(Nc2ccc3cn[nH]c3c2)C(=O)c2ccccc21	-12	-13	8.3µM*	12µM*	-5%	-39%
CCN(CC)CCNc1nc2nonc2nc1NCCN(CC)CC	4	-3	12µM*	8.3µM*	2%	4%
CC(Sc1nnc(COc2ccc([N+](=O)[O-])cc2)n1-c1ccccc1)C(=O)O (stereo not drawn)	7	-1	9.3µM*	-3%	0%	7%
COc1ccccc1CNC(=O)Cc1ccc(Br)cc1	+	35*	16%	?	9%	-13%
CC(C)C1O[C@H](/C=C\c2ccccc2)OCC1(C)C (stereo partly drawn)	.	.	.	.	.	3%
Cc1cc(C(=O)COC(=O)c2cccnc2Cl)c(C)n1-c1c(C)n(C)n(-c2ccccc2)c1=O	8	12	0%	-7%	19%	.
CCCS(=O)(=O)N1CCN=C1SCc1cccc(C)c1	3	-4	10%	2%	2%	.
Cc1ccc(S(=O)(=O)N(C)C)cc1NC(=S)NNC(=O)C(N)=O	-5	-4	42%	1%	-1%	.
CN1C(=O)/C(=C/c2ccccc2OCc2ccccc2F)NC1=S	-16	-3	19%	8%	8%	1%
CCCCC(CC)C(=O)Nc1cc(C(=O)NCc2ccc(C)cc2)ccc1N1CCC2(CC1)CC(c1cccc(Br)c1)=NO2 (stereo not drawn)	.	.	2.1µM*	2.3µM*	-4%	.
CCOC(=O)c1cc2c(=O)n3cccc(C)c3nc2n(CC2CCCO2)c1=NC(C)=O (stereo not drawn)	.	.	.	.	.	4%
O=C(/C=C/c1ccco1)N1CCN(c2ccc(F)cc2)CC1	48	14	?	?	0%	-34%
COCCN(Cc1nc2ccccc2c(=O)[nH]1)C(=O)c1cccc(S(=O)(=O)N2CCCC2)c1	.	.	-29%	?	-1%	.
COc1ccc(-c2nc3ccc(C)cn3c2NCc2ccc3c(c2)OCO3)cc1	125*	55*	5%	46%	-3%	-4%
N#Cc1ccc(-c2csc(NC(=O)C3CC3)n2)cc1	30	12	101%	.	3%	-3%
COc1ccc(C2c3c(ncn(Cc4ccco4)c3=N)Oc3ccc4ccccc4c32)cc1 (stereo not drawn)	38	-1	?	?	-3%	?
